Screening results from PubChem BioAssay.
Lassa entry inh – Lassa virus entry inhibition | Lassa virus pseudotype entry inhibition, cell reporter | Potency, µM (top dose mostly 37.9 µM), hits mostly inhibitors | 300,000 tested, 1.2% active | AID 540256; calls by dose curve; tested in HEK293 cells; note: nearly all actives have a fitted effect of over 50% in size
Shiga inhibitor – blocks Shiga toxin action in Vero cells; inhibition, % at 38.7 µM; AID 2315; Vero cells, Shiga toxin protein synthesis inhibition reporter; 290,000 tested, 9.2% active; in the data active = inhibition mostly above about 28%, no sharp cut-off; inactive = mostly below about 43%
Cycloheximide cs – counter-screen hit for Shiga toxin inhibitors, cycloheximide; cell reporter, cycloheximide protein synthesis inhibition counterscreen; max response, %; 300,000 tested, 12% active; in the data active = max response mostly above about 13%, no sharp cut-off; inactive = mostly below about 14%; note: read at 38.3 µM for the half of the compounds with a filed dose
MARV entry inh – inhibitors of Marburg virus binding or cell entry | Marburg virus pseudotyped entry inhibition, cell reporter | AID 540276 | Potency, µM (top dose mostly 37.8 µM), hits mostly inhibitors | 300,000 tested, 1.8% active; calls by dose curve; tested in HEK293 cells
AMA1-RON2 inh – disrupts binding of P. falciparum AMA1 to RON2; AlphaScreen AMA1-biotinylated RON2 peptide binding; Potency, µM (series often up to 58.2 µM), hits mostly inhibitors; 360,000 tested, 0.2% active; AID 720542; active = well fitted inhibition curve with a large enough effect; inconclusive = small, poorly fitted or top-dose-only effect; inactive = no such curve, though single readings can be large or run the other way; note: nearly all actives have a fitted effect of over 45% in size
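AMA1 (3D7) with his tag at 25 nM final met compounds first, then biotinylated RON2 peptide at 25 nM; detection used donor plus acceptor beads, 10 µg/mL apiece, read by AlphaScreen after 30 min at room temperature.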
Hits are given with their value; 0 = inactive; ? = inconclusive; - = not tested or not shown; + = active, no number; ! = a repeat was not active; [ ] = remark or other dose. The full list was thinned out, with hits kept by preference.

SMILES	Lassa entry inh	Shiga inhibitor	Cycloheximide cs	MARV entry inh	AMA1-RON2 inh
COc1cc(CN2C[C@@H](CO)O[C@@H](n3cnc4c(N5CCCC5)ncnc43)C2)cc(OC)c1OC	-	-	-	-	0
Fc1ccccc1-n1cc(-c2ccccc2)[nH]c1=S	0	0	29	0	0
Cc1ccccc1N/C(SCc1ccc(Cl)cc1)=C(/C#N)C(=O)NCc1ccco1	?	112	41	?	0
O=C(N/N=C/c1ccccc1)c1ccco1	?	99.7	35.8	?	0
O=C(O)c1ccc(N/N=C2/CCCc3ccccc32)cc1	-	59.3	33.0	-	0
COc1ccc(-c2cc3ccccc3[nH]2)cc1	0	100	42	0	0
CCOc1ccc(/C=N/n2cc(-c3ccccc3)[nH]c2=S)cc1	0	0	18.6	0	0
CCOC(=O)c1ccc(N=Cc2nc(-c3ccccc3)oc2OC(C)=O)cc1	0	0	0	?	0
COC(=O)c1ccccc1NC(=O)c1onc(C)c1Cl	-	0	0	-	0
NC(=O)NC(=O)COC(=O)CCCSc1nc2ccccc2s1	-	0	0	-	0
COc1ccc(-c2nc(-c3ccccc3)c(-c3ccc(F)cc3)[nH]2)c(OC)c1C	0	-	-	0	-
CN(C(=O)COc1ccccc1C(=O)NCCOc1ccccc1)c1ccccc1	11µM	0	0	?	0
O=C(NCc1cccnc1)C(=O)Nc1ccc2c(c1)OCO2	?	0	18	0	0
O=C(NC1CCCC1)C(c1cccs1)N(C(=O)c1ccco1)c1ccc2c(c1)OCCO2 (centres undefined)	?	52	15	0	0
COc1ccccc1N1CCN(C(=O)c2cc(-c3ccccc3O)on2)CC1	0	0	0	0	0
CCCC(=O)Nc1ccc(-c2cn3cccnc3n2)cc1	0	38.7	30.7	0	0
Cc1cccc(NC(=O)CSc2ncc(-c3ccc(Br)cc3)[nH]2)c1	0	-	-	?	-
O=C1NN=C(CSc2n[nH]c(=S)s2)CS1	-	0	0	-	0
COc1cccc(NC(=O)C(c2ccccc2)N2CCNC(=O)C2)c1 (centres undefined)	-	0	0	-	-
CN(C)C(=O)Oc1cccc(-c2cn3cc(Cl)ccc3n2)c1	0	58	43	0	0
CCCN1CCC(=O)N([C@H](CSc2ccc(OC)cc2)c2ccccc2)CC1	-	37.1	14.7	-	0
O=C(Nc1ncc([N+](=O)[O-])s1)c1cccs1	-	27	37	-	0
CC1(C)CC(=O)C2=C(C1)O[C@@]1(CCCCN3C(=O)c4ccccc4C3=O)Cc3ccccc3[C@H]2O1	-	-	-	0	-
O=C(CSc1ncnc2c1nnn2Cc1ccccc1)NC1CCCC1	0	0	0	0	0
Cc1c(C(=O)NNC(=S)Nc2cccc(Cl)c2)nnn1-c1ccccc1	0	+	57.3	?	0
SMILES	Lassa entry inh	Shiga inhibitor	Cycloheximide cs	MARV entry inh	AMA1-RON2 inh
O=C(C[C@H]1C(=O)N(Cc2ccccc2)C[C@@H]1Cc1ccccc1)Nc1ccccc1	16µM	0	0	-	0
Cc1ccc(-n2c(=O)c3c4c(sc3n(CC(=O)Nc3ccccc3C)c2=O)CCCCC4)cc1C	0	-	-	?	-
O=C(CN1C(=O)CCSc2ccc(S(=O)(=O)N3CCOCC3)cc21)Nc1cccc(F)c1	-	0	0	-	0
CCOc1ccc(NC(=O)c2cnn(-c3ccc(C)c(C)c3)c2C2CCN(C(=O)OC(C)(C)C)CC2)cc1	0	-	-	0	-
CCC1CCCCN1C(=O)CSc1nnc(-c2ccc3c(c2)OCCO3)o1 (centres undefined)	0	0	26.8	?	0
O=C(O)c1ccc2c(c1)C(=O)N([C@H](Cc1ccc(Cl)cc1)C(=O)O)C2=O	-	0	0	-	-
COc1cc2c(cc1NC(=O)COCC(=O)O)oc1ccccc12	0	0	0	0	0
Cc1noc(C)c1COc1ccccc1C(=O)NCCc1ccc(F)cc1	0	-	-	0	0
O=C(NCc1ccccn1)Nc1ccc(Cl)cc1Cl	-	66.2	36.7	-	0
CC1=C(C(=O)OC2CCCCCC2)C(c2ccc(Cl)cc2Cl)CC(=O)N1 (centres undefined)	0	-	-	0	-
CC(=O)Nc1nc(-c2ccc3c(c2)CCN3S(C)(=O)=O)cs1	0	67	18	0	0
Cc1ccccc1C(=O)Nc1ccc2c(c1)OCO2	?	0	30	?	0
COc1ccc([C@H]2C(C(=O)O)=C[C@@H](CC3CCCC3)N2S(=O)(=O)c2ccc(C)cc2)cc1OC	-	-	-	-	0
C=CCO/N=C(/C)c1ccc(Oc2cnccn2)cc1	0	47.3	27.4	0	0
Oc1ccc(/C=C/c2ccc3ccccc3n2)cc1	-	0	0	-	0
Cc1oc2ccc(O)cc2c1C(=O)c1ccc(Cl)cc1	0	0	17	0	0
CCc1ccc(NC(=O)CCCc2nnc3n(C(C)CC)c(=O)c4sccc4n23)cc1 (centres undefined)	0	-	-	-	-
CCOc1ccc(S(N)(=O)=O)cc1-c1nc2c(C(C)(C)C)nn(C)c2c(=O)[nH]1	0	0	0	0	0
Cc1ccc(S(=O)(=O)N2CCC(C(=O)OCC(=O)N(C)C3CCS(=O)(=O)C3)CC2)cc1C (centres undefined)	0	-	-	0	0
O=C(Nc1c2c(nn1-c1ccc(F)cc1)CS(=O)(=O)C2)c1ccc(S(=O)(=O)N2CCOCC2)cc1	0	0	0	0	0
O=S(=O)(c1ccccc1)C1(C2CC(c3ccccc3)=NO2)CC(O)C1 (centres undefined)	-	0	11.5	-	0
COCC(C)N1CC(O)=C(c2nc(-c3ccc(Cl)cc3)cs2)C1=N (centres undefined)	?	0	0	0	0
O=C(N/N=C/c1c[nH]c2ccccc12)c1cc(Cl)ccc1O	-	44	45	-	0
COc1cccc(N(Cc2nnc3n2CCCCC3)C(=O)Nc2cccc(Cl)c2)c1	0	-	-	-	-
COc1ccc(C(=O)NNc2ccccc2)cc1	0	0	0	?	0
SMILES	Lassa entry inh	Shiga inhibitor	Cycloheximide cs	MARV entry inh	AMA1-RON2 inh
CC1CC(C)CN(C(=O)c2cc3cc(Br)cc(Br)c3o2)C1 (centres undefined)	?	41	31	?	0
COc1cc(-c2nnn(CC(=O)NC3CCS(=O)(=O)C3)n2)ccc1OCc1ccccc1 (centres undefined)	0	44	17	0	0
CCCCOC(=O)c1sc2nc(C)cc(C)c2c1N	?	48	27	?	0
COC(=O)C1(C(=O)OC)C/C=C\CCN(S(=O)(=O)c2ccccc2[N+](=O)[O-])CC1	-	-	-	-	0
Nc1nc(COc2ccc(F)cc2)nc(N2CCCCC2)n1	0	0	19	0	0
Cc1cc(/C=C2/NC(=O)N(c3ccccc3)C2=O)c(C)n1C(C)C	?	41.0	40.0	?	0
COc1ccc(Sc2nc(-c3ccccn3)ncc2OC)cc1	20.6µM	0	0	16.4µM	0
C[C@@H]1CN(c2c(F)c(N)c3c(=O)c(C(=O)O)cn(C4CC4)c3c2F)C[C@H](C)N1	-	0	0	-	-
O=S1(=O)N=C(Nc2ccc(N3CCOCC3)c(Cl)c2)c2ccccc21	?	85.3	48.0	?	0
C=CCN(CC=C)Cc1c(O)ccc2c1oc(=O)c1ccccc12	0	-	-	0	21µM
COc1c2ccoc2nc2c(OC)cccc12	0	44.5	0	0	0
CCOc1cc([N+](=O)[O-])cc2c1C(=O)Nc1ccccc1O2	-	0	25.3	-	0
Cc1nc(NC(=O)c2cnccn2)ccc1Br	?	107	43	0	0
COc1ccc(C(=O)Nc2cccc(C)c2)cc1	0	60.5	28.0	0	0
